Screening results as filed in PubChem BioAssay.
hcDAF-12 act = H. contortus DAF-12 nuclear receptor activators, primary screen, cell-based, luminescence, HEK293, lit1-tk-luc reporter | HEK293 hcDAF-12 lit1-tk-luc reporter; 0% DMSO, 100% Δ7-dafachronic acid | activation, % at 6.8 µM | 370,000 compounds, 1.4% hits;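 active = activation above the mean of all tested compounds plus 3 SD, cut at about 5.5% in these data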;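 also: 100% = response to 3 µM Δ7-dafachronic acid high control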
hgDAF-12 ag = H. glycines DAF-12 receptor agonists, primary screen, cell-based, luminescence, HEK293, GAL4 fusion, UAS-luciferase; HEK293 GAL4-hgDAF12 UAS-luciferase reporter, agonist luminescence; normalized to butyrate control; Nuclear hormone receptor DAF-12 (Heterodera glycines), GAL4 fusion; AID 687014, 2013; 370,000 compounds, 1.8% hits; activation, % at 6.8 µM;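 active = activation above a cutoff set at the mean of all screened compounds plus 3 SD, cut at about 10% in these data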;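 also: 0% = DMSO wells and 100% = sodium butyrate wells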
Rev-erbA mod = modulators of Rev-erb alpha DNA binding, primary screen, biochemical, FITC-DNA, fluorescence polarization, uHTS | Rev-erbα–FITC-DNA binding, 90 min | 370,000 compounds, 0.79% hits | activity, % at 10 µM;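 active = activity above about 14%, limit read from the data; passing the limit was not always enough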;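 also: 0% = DMSO wells with 35 nM protein and 100% = DMSO wells with 750 nM protein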
Target sequence (P20393 whole entry, looked up): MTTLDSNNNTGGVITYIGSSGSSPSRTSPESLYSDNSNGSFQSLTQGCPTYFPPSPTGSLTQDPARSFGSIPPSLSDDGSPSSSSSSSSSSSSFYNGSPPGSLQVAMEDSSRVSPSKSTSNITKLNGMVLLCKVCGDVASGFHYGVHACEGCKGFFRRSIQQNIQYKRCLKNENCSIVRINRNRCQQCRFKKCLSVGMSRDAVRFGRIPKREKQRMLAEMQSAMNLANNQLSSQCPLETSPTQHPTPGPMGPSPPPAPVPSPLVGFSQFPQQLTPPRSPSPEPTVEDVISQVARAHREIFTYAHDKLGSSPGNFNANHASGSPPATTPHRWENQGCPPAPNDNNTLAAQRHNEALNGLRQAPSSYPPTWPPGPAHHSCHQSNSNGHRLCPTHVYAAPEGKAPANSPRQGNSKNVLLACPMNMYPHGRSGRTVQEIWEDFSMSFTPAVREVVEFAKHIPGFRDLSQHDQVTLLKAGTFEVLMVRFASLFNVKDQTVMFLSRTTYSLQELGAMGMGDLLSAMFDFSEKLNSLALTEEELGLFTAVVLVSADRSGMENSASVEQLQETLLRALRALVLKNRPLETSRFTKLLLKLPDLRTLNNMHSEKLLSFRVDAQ
DAX1 inh-1 = DAX1 (NR0B1) inhibitors, primary screen, cell-based, HEK293, Gal4-DAX1, luciferase luminescence; Nuclear receptor subfamily 0 group B member 1 (Homo sapiens), P51843; HEK293 Gal4-DAX1 luciferase reporter; inhibition, % at 6.75 µM; 340,000 compounds, 0.99% hits; AID 504766, 2011;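 active = inhibition above the mean over all tested compounds plus 3 SD, cut at about 4.2% in these data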;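 also: 0% = DAX1-transfected cells with DMSO and 100% = empty-vector control cells with DMSO; inhibition shows as a rise in luminescence from relieved DAX1 repression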
ssDAF12 agonist = S. stercoralis DAF-12 nuclear receptor activators, primary screen, cell-based, luminescence, HEK293, GRIP1 co-expression, lit1-tk-luc; activation, % at 6.8 µM; HEK293 ssDAF-12/GRIP1 lit1-tk-luc reporter; % of 3 µM dafachronic acid response; 370,000 compounds, 1% hits; Nuclear hormone receptor DAF-12 (Strongyloides stercoralis);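 active = activation above the mean over all tested compounds plus 3 SD, cut at about 0.9% in these data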;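 also: 0% = DMSO-only wells and 100% = 3 µM delta7-dafachronic acid wells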
DAX1 inh-2 = DAX1 (NR0B1) inhibitors on StAR promoter, primary screen, cell-based, luminescence, SF-1 (NR5A1), full-length DAX-1 | HEK293T StAR-luciferase reporter, SF-1/DAX-1 repression relief | inhibition, % at 6.8 µM | 370,000 compounds, 1.1% hits | AID 652010, 2013;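 active = inhibition above the mean over all tested compounds plus 3 SD, cut at about 3.6% in these data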;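 also: 0% = DAX-1 cells with DMSO and 100% = cells lacking DAX-1 with DMSO; higher inhibition means more luminescence from relief of DAX-1 repression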
* hit, by the source's call; . = no result given. A selection: hits, their analogues and other compounds. The true share with any hit is near 4.8%.

SMILES	hcDAF-12 act	hgDAF-12 ag	Rev-erbA mod	DAX1 inh-1	ssDAF12 agonist	DAX1 inh-2
COc1ccc(CN(CCN2CCOCC2)C(=O)c2ccc(F)cc2Cl)cc1OC	-3	0	3	.	-1	1
Brc1ccc(-c2nc(-c3ccncc3)no2)o1	-2	0	1	0	-2	1
Cc1ccnc(NC(=O)c2cccc(S(=O)(=O)N3CCCC3)c2)c1	1	1	-3	0	-1	3
Clc1ccccc1Cn1ccc2ccc(-c3ccc4ccn(Cc5ccccc5Cl)c4c3)cc21	-2	0	10	.	-1	-1
CC(C)(C)S(=O)(=O)N1C[C@@H]2C(=C(CCO)C[C@@H]3C(=O)N(c4ccccc4)C(=O)[C@@H]32)[C@H]1CCO	3	0	0	.	-1	-1
C[C@@H]1CC2C3CCC4=CC(=O)C=C[C@]4(C)[C@@]3(F)[C@@H](O)C[C@]2(C)[C@@]1(O)C(=O)COP(=O)(O)O (stereo partly specified)	.	.	-7	.	.	.
O=[N+]([O-])c1ccc(C=NNc2ccccc2)cc1	0	-1	13	0	-1	0
Nn1c(SCC(=O)Nc2cccc3ccccc23)nnc1-c1n[nH]c2c1CCC2	-2	0	-5	.	-1	-1
CC1=CC(=O)C(Sc2ccc(C)cc2)=CC1=O	1	-5	7	0	-1	-1
COc1ccc(C(=O)Nc2nnc(SCC(=O)NC3CC3)s2)cc1	0	11*	2	2	0	1
CN1C(=O)[C@@]2(C3=C(CCCC3=O)OC3=C2C(=O)CC(C)(C)C3)c2ccccc21	1	1	-3	.	-1	0
COc1cc(O)c(C(CCN2CCCCC2)c2ccc3c(c2)OCO3)c(OC)c1 (stereo unspecified)	1	1	-1	4.3*	-1	2
CN1C(=O)/C(=C/c2ccc(O)c([N+](=O)[O-])c2)N(C)C1=S	0	3	15	4.2*	-1	1
CC(=O)c1ccccn1	-2	0	-2	6.0*	-1	0
CC1(C)CC(=O)c2sc(NC(=O)C3COc4ccccc4O3)nc2C1 (stereo unspecified)	2	7	-1	2	1.6*	2
Nc1ccc(C(=O)OCCc2ccccc2)cc1	2	13*	3	5.1*	0	1
c1ccc(CNC2CC3CCC2C3)cc1 (stereo unspecified)	0	4	-4	-1	0.9*	0
Cc1cc(NC(=O)CSc2nc3c(sc4ccccc43)c(=O)n2CCCN2CCOCC2)n[nH]1	0	11*	-4	2	-1	-1
CCCCc1ccc(NC(=O)C(C)CC)cc1 (stereo unspecified)	0	5	4	4.4*	-2	1
Cc1cc(Nc2ccc(OC(F)F)cc2)cc(=O)n1-c1ccc(OC(F)F)cc1	-2	-2	-6	.	-2	-2
CCC[C@H]1[C@@H](NC(=O)NCC)CC[C@@]23CCCN2C(=O)CCC[C@@H]13	0	2	1	.	-1	.
COC(=O)[C@]12C[C@H](CC(=O)NCc3ccc(OC)c(OC)c3)C(=O)N(Cc3cccc4ccccc34)C1=C[C@H](COCc1ccccc1)O[C@@H]2C	-5	0	-1	.	-2	-1
COC(=O)[C@H](CC(C)C)N(CCc1cn(Cc2ccccc2)nn1)S(=O)(=O)c1ccccc1Br	-2	-3	2	.	-1	-1
CCC(=O)Nc1nc2c(OC)ccc(OC)c2s1	2	-4	9	0	-1	-1
CC[C@@H](CCCc1ccc(F)cc1)CN(Cc1ccc(OC)cc1)S(=O)(=O)c1ccc(C)cc1	0	0	2	.	-1	0
SMILES	hcDAF-12 act	hgDAF-12 ag	Rev-erbA mod	DAX1 inh-1	ssDAF12 agonist	DAX1 inh-2
CCCCN(C(=O)CSc1cc(C)c2ccccc2n1)c1c(N)n(Cc2ccccc2)c(=O)[nH]c1=O	1	2	8	2	-2	0
Cc1cc(CNC(=O)c2ccc3nc(Cc4ccccc4F)oc3c2)nn1C	2	12*	9	2	-1	2
CCC(C)N(C(=O)CSc1nnc(-c2cccnc2)n1C1CCCCC1)C(C)CC (stereo unspecified)	-1	-2	-6	.	-1	-1
Cc1cc(=O)[nH]c(SCC(=O)Nc2cccc(S(=O)(=O)N3CCOCC3)c2)n1	-2	0	0	1	-1	3.7*
CCOC(=O)CC[C@H]1CC[C@]2(CCCN(C(=O)c3ccc4ccccc4n3)C2)O1	0	-1	7	.	-1	-1
O=C(O)c1ccc(/C=N/Nc2cccc(C(F)(F)F)c2)cc1	1	3	-10	0	-1	4.3*
COCCn1c(SCC(=O)N2CC(C)OC(C)C2)nc2c([nH]c3ccccc32)c1=O (stereo unspecified)	5.9*	4	-1	0	0	1
CCN(CC)c1ccc(C(=S)NC2CCCCC2)cc1	-2	2	-3	-1	-1	-1
CC(Cc1ccccc1)=NNc1ccc([N+](=O)[O-])cc1[N+](=O)[O-]	0	3	-6	-1	2.4*	0
COc1ccc(S[C@]2(C(=O)N3CCOCC3)CC(=O)N[C@@H]2c2ccc(OC)cc2)cc1	0	-3	4	.	-1	-1
S=C(Nc1ccc(Br)cc1Cl)N1CCCC1	2	7	-3	1	0	4.1*
Fc1ccc(CSc2nnc3ccccn23)c(Cl)c1	4	4	-1	0	-1	4.2*
C/C(=N/NC(=O)c1ccco1)c1cccc(NC(=O)c2ccc(C)o2)c1	2	13*	5	1	-1	1
